According to PubChem BioAssay (Tox21):
Records with an inconclusive call do not appear. Calls of active or inactive are those of the source. Unless noted, the call rests on the fitted dose curve; in most records, active means well fitted curve in the direction sought with a large enough effect in the repeat runs; inconclusive means weak or mixed curves; inactive means no such curve, though single readings can be large; an effect the other way counts as inactive or inconclusive.

Assays:
[1] = qHTS assay to identify small molecule antagonists of the androgen receptor (AR) signaling pathway using the MDA cell line in the presence of 0.5 nM R1881 - cell viability counter screen (AID 1259242); further: nearly all actives have a fitted effect of over 45% in size
Outline: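 Live-cell protease fluorescence, CellTiter-Fluor, 30 min at 37C. Cells: MDA-kb2, 3,000/well, preincubated 5 hr. Compounds plus 0.5 nM R1881 final, 16 hr, 37C, 0% CO2.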

[2] = target: Androgen receptor (Homo sapiens) (UniProt P10275); test: qHTS assay to identify small molecule antagonists of the androgen receptor (AR) signaling pathway using the MDA cell line in the presence of 0.5 nM R1881 (AID 1259243); further: nearly all actives have a fitted effect of over 50% in size
Outline: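 MDA-kb2, MMTV-luc (AR/GR elements); 3,000 cells/well; cpd + 0.5 nM R1881 final; 16 hr 37C, 0% CO2; ONE-Glo 30 min RT; luminescence.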

[3] = target: Estrogen receptor (Homo sapiens) (UniProt P03372); test: qHTS assay to identify small molecule antagonists of the estrogen receptor alpha (ER-alpha) signaling pathway using the BG1 cell line in the presence of 0.1 nM 17-beta-estradiol (AID 1259244); further: nearly all actives have a fitted effect of over 50% in size
Outline: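 Luminescence after ONE-Glo (30 min, room temperature) measured ERE-luciferase activity in VM7Luc4E2 cells treated 22 h with compound and 0.1 nM final 17beta-estradiol as stimulator.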

[4] = qHTS assay to identify small molecule HDAC inhibitors (AID 1259364);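 further: wild-type HCT-116 cells with endogenous class I/II HDAC activity; top concentration of the series differs between compounds; nearly all actives have a fitted effect of over 45% in size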
Outline: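 HCT-116 (wild type), 1,500 cells/well, overnight; compound 2 hr 37C 5% CO2; HDAC-Glo I/II reagent 30 min RT; luminescence readout.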

[5] = qHTS assay to identify small molecule HDAC inhibitors - cell viability counter screen (AID 1259365); further: series mostly up to about 92 µM; nearly all actives have a fitted effect of over 50% in size
Outline: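 HCT-116 wild-type, overnight attachment; 2hr drug exposure, 37C; CellTiter-Glo luminescent ATP readout after 30min RT.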

[6] = qHTS assay to identify small molecule agonists of the sonic hedgehog signaling (Shh) pathway - cell viability counter screen (AID 1259366); further: nearly all actives have a fitted effect of over 50% in size
Outline: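 Compounds in DMSO were pin-transferred onto 3T3 Gli1-Luc cells that had settled 4hr; plates then stood 24hr at 37C and 5% CO2. One hour before the end, CellTiter-Fluor was added and fluorescence recorded.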

[7] = qHTS assay to identify small molecule antagonists of the sonic hedgehog signaling (Shh) pathway - cell viability counter screen (AID 1259367); further: nearly all actives have a fitted effect of over 55% in size
Outline: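 Viability was read by CellTiter-Fluor fluorescence in the same wells, reagent added 23 hr into compound treatment and incubated 1 hr at 37C. The 3T3 Gli1-Luc reporter cells (2,000/well) received conditioned medium after compound and ran 24 hr.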

[8] = qHTS assay to identify small molecule agonists of the sonic hedgehog signaling (Shh) pathway (AID 1259368; calls by dose curve;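 further: NIH/3T3-derived 3T3Gli1-Luc cells carrying a stable Gli1-driven firefly luciferase reporter; series mostly up to about 92 µM; nearly all actives have a fitted effect of over 15% in size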)
Outline: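 Read-out: firefly luciferase luminescence from a Gli1 response element reporter stably integrated in NIH/3T3-derived 3T3Gli1-Luc cells, measured 30 min at room temperature after reagent addition. Compound exposure lasted 24 hr at 37 C, 5% CO2.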

[9] = qHTS assay to identify small molecule antagonists of the sonic hedgehog signaling (Shh) pathway (AID 1259369; calls by dose curve; further: nearly all actives have a fitted effect of over 45% in size)
Outline: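 Luminescence readout: firefly Luc under Gli1 response element in 3T3Gli1-Luc cells (NIH/3T3 clone). Antagonist mode, stimulation by conditioned medium; compound exposure 24hr at 37 C, 5% CO2.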

[10] = target: Estrogen receptor beta (Homo sapiens) (UniProt Q92731); test: qHTS assay to identify small molecule agonists of the estrogen receptor beta (ER-beta) signaling pathway (AID 1259377; active means well fitted activation curve with a large enough effect in the signal ratio in the repeat runs, not every such curve was filed as active; the % refers to the signal ratio)
Outline: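 qHTS in ER-beta-UAS-bla HEK293T cells: 6 hr settling, then 16 hr compound at 37C, then LiveBLAzer substrate 2 h at RT before fluorescence reading.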

[11] = target: Estrogen receptor beta (Homo sapiens) (UniProt Q92731); test: qHTS assay to identify small molecule antagonists of the estrogen receptor beta (ER-beta) signaling pathway (AID 1259378; active means well fitted inhibition curve with a large enough effect in the signal ratio in the repeat runs, not every such curve was filed as active; the % refers to the signal ratio)
Outline: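 Antagonist mode: compounds added to beta-lactamase reporter HEK293T ER-beta-UAS cells stimulated with E2 (1nM final), 16 hr at 37C. LiveBLAzer B/G FRET substrate, 2 hours room temperature, fluorescence read-out.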

[12] = qHTS assay to identify small molecule agonists of the androgen receptor (AR) signaling pathway in the presence of an antagonist - cell viability counter screen (AID 1259379);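 further: MDA-kb2 human breast cancer cells carrying an MMTV luciferase reporter; series mostly up to about 92 µM; nearly all actives have a fitted effect of over 25% in size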
Outline: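 Viability counter screen: CellTiter-Fluor fluorescence, measured in the same wells as the luciferase read-out. MDA-kb2 cells, 3,000/well, with nilutamide at 3.0uM final and compounds at 15 concentrations, 16 hr at 37C, 0% CO2.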

[13] = qHTS assay to identify small molecule agonists of the estrogen receptor beta (ER-beta) signaling pathway - cell viability counter screen (AID 1259380); further: nearly all actives have a fitted effect of over 30% in size
Outline: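 Luminescence read-out (CellTiter-Glo, 30 min, room temp) taken in the same wells as the beta-lactamase reporter assay; ER-beta-UAS-bla HEK293T cells exposed to DMSO-dissolved compounds for 16 hr at 37C in 2% charcoal-stripped FBS medium.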

[14] = target: Estrogen receptor (Homo sapiens) (UniProt P03372); test: qHTS assay to identify small molecule agonists of the estrogen receptor alpha (ER-alpha) signaling pathway in the presence of an antagonist (AID 1259383; calls by dose curve; further: top concentration of the series differs between compounds; nearly all actives have a fitted effect of over 15% in size)
Outline: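 Luciferase luminescence (ONE-Glo, 30min at room temperature) measured in VM7Luc4E2 cells after 22hr compound exposure at 15 concentrations, with 10.0nM ICI-182,780 final present; cells express endogenous ER-alpha and carry four EREs upstream of luciferase.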

[15] = qHTS assay to identify small molecule agonists or antagonists of the thyroid stimulating hormone receptor (TSHR) signaling pathway - wild type cell line counter screen (AID 1259384; calls by dose curve)
Outline: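 Counter screen in untransfected Hek293: compounds (15-point titration, triplicate) plus phosphodiesterase inhibitor Ro20-1724 added after 18 h plating; 30 min RT. Intracellular cAMP via competitive d2/cryptate immunoassay, 1 h incubation.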

[16] = target: Thyrotropin receptor (Homo sapiens) (UniProt P16473); test: qHTS assay to identify small molecule antagonists of the thyroid stimulating hormone receptor (TSHR) signaling pathway (AID 1259385; calls by dose curve; further: nearly all actives have a fitted effect of over 20% in size)
Outline: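 Antagonist mode: compound-treated TSHR-expressing HEK293 cells were stimulated with 1.5 ng/mL TSH (final) in presence of Ro20-1724 for 30 min at RT. HTRF cAMP detection after 1 h; each compound tested at 15 concentrations, triplicate.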

[17] = qHTS assay to identify small molecule agonists of the estrogen receptor alpha (ER-alpha) signaling pathway in the presence of an antagonist - cell viability counter screen (AID 1259386);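 further: series mostly up to about 92 µM; cells exposed to compounds for 22 h at 37 °C before the viability read; nearly all actives have a fitted effect of over 30% in size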
Outline: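 Read-out: CellTiter-Fluor fluorescence after 1hr reagent incubation, measured in the same wells as the luciferase readout. VM7Luc4E2 cells were exposed to 15 compound concentrations with 10.0nM ICI-182,780 for 22hr at 37C.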

[18] = target: Androgen receptor (Homo sapiens) (UniProt P10275); test: qHTS assay to identify small molecule agonists of the androgen receptor (AR) signaling pathway in the presence of an antagonist (AID 1259381; calls by dose curve; further: nearly all actives have a fitted effect of over 15% in size)
Outline: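 Luciferase read-out (ONE-Glo, 30min room temperature) in MDA-kb2 MMTV-reporter cells; agonist mode run in presence of AR antagonist nilutamide, 3.0uM final. Compounds tested as 15-point series, 16hr exposure at 37C, 0% CO2.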

[19] = qHTS assay to identify small molecule antagonists of the estrogen receptor beta (ER-beta) signaling pathway - cell viability counter screen (AID 1259382);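 further: HEK293T cells carrying ER-beta-UAS-bla reporter stimulated with estradiol; series mostly up to about 92 µM; nearly all actives have a fitted effect of over 55% in size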
Outline: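 Luminescent ATP read-out (CellTiter-Glo, 30 min, RT) taken in the same wells as the bla reporter assay. HEK293T ER-beta-UAS-bla cells in 2% charcoal-stripped FBS were exposed to compounds with 1nM E2 for 16 hr at 37C.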

[20] = qHTS assay to identify small molecule phospholipidosis (PLD) inducers (AID 1259344; active means well fitted curve in the direction sought with a large enough effect; an effect the other way counts as inactive or inconclusive)
Outline: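 Phospholipid accumulation was scored by imaging: fixed, Hoechst-counterstained HepG2 cells stained with LipidTOX Red after 24 h compound exposure at 37 C. Read-outs were pit count and pit intensity per well or per cell, with amiodarone and DMSO controls.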

Measured: Potency

Chain of Estrogen receptor beta (Homo sapiens) (Q92731 whole entry, looked up): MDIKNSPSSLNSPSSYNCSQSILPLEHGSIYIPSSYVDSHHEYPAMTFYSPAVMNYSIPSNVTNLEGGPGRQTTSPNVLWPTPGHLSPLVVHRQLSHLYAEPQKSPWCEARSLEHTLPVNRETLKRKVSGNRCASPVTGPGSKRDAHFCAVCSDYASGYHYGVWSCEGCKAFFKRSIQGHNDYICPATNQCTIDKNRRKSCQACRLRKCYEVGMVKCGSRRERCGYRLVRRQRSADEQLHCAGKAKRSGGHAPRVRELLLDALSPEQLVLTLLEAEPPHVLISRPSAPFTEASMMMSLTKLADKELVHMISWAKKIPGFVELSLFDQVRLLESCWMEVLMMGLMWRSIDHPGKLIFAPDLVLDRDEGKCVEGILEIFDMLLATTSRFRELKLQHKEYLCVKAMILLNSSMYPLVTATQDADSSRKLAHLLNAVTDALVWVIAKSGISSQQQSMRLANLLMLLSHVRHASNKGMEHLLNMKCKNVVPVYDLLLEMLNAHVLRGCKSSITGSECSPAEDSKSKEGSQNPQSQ
Chain of Estrogen receptor (Homo sapiens) (P03372 whole entry, looked up): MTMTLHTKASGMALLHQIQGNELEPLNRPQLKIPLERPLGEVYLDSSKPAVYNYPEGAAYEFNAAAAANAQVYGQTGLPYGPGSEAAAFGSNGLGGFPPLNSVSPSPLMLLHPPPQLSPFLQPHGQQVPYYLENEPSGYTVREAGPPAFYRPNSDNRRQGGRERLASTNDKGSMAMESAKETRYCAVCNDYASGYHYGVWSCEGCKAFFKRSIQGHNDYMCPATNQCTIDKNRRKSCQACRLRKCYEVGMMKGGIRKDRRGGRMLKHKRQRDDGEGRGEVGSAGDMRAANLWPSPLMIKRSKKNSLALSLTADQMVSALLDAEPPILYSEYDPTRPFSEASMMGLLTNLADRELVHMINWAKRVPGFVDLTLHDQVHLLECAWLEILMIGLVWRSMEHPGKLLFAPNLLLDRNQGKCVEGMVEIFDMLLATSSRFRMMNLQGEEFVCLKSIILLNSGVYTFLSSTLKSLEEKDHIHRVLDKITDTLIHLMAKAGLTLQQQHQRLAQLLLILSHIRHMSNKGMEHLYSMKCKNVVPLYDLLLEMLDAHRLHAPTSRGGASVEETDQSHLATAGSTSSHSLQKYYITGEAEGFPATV
Chain of Thyrotropin receptor (Homo sapiens) (P16473 whole entry, looked up): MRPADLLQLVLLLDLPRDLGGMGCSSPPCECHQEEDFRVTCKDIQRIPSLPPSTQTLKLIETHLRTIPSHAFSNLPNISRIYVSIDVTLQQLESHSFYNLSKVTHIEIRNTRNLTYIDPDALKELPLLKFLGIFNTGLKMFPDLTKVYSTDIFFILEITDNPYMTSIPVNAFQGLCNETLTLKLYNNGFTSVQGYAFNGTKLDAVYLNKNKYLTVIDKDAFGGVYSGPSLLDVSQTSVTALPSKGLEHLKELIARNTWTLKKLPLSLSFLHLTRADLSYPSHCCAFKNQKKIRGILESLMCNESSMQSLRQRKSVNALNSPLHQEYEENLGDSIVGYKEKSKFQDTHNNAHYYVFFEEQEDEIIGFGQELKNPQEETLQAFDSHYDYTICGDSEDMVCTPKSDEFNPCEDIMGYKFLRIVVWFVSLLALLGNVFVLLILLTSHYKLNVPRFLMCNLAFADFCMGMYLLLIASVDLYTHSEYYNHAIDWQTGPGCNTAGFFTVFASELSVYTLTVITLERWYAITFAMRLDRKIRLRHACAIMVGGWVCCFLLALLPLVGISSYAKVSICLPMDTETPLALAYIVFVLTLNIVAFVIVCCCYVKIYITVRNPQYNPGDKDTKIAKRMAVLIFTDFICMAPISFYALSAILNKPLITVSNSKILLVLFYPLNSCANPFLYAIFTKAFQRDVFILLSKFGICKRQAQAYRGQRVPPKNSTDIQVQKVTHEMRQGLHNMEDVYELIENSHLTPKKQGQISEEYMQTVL
Chain of Androgen receptor (Homo sapiens) (P10275 whole entry, looked up): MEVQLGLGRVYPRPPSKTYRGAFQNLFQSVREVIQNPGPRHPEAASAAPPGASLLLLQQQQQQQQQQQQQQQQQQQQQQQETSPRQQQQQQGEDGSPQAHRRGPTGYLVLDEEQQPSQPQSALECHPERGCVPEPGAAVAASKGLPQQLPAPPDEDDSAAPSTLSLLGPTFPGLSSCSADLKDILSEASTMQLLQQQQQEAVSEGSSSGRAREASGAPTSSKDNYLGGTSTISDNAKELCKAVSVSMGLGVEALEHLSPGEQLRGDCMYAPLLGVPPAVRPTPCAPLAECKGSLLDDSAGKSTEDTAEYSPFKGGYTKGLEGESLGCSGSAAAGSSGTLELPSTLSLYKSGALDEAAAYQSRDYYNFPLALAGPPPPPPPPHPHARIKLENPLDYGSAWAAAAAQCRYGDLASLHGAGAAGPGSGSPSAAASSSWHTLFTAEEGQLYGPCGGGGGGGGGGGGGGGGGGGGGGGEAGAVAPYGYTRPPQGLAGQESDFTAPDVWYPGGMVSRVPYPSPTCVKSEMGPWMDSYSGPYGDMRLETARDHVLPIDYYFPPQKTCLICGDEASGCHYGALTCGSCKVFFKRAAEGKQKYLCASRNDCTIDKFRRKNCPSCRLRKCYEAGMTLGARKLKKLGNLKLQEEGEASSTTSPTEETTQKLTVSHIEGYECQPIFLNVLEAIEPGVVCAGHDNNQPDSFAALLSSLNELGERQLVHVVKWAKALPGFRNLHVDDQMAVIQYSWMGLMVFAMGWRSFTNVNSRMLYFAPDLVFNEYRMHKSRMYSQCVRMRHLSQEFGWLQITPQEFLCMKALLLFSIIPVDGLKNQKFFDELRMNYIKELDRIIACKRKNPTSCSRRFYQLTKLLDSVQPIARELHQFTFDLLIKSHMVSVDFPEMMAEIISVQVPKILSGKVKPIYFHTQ

C[Si](C)O[Si](C)C
not listed: [18] | [19] | [20]
inactive: all other assays above

c1ccc2c(c1)CCC2
not listed: [20]
inactive: all other assays above

NC(=O)C(=O)N/N=C/c1ccc([N+](=O)[O-])o1
not listed: [7] | [9] | [17]
inactive: all other assays above

CCCC(=O)OCC(COC(=O)CCC)OC(=O)CCC
not listed: [17] | [18] | [20]
inactive: all other assays above

COc1nccnc1CC(C)C
not listed: [14] | [20]
inactive: all other assays above

CCCCCCS
not listed: [20]
inactive: all other assays above

Cc1cnccn1
not listed: [15] | [16] | [20]
inactive: all other assays above
